ChEMBL document CHEMBL2218924, “A broad activity screen in support of a chemogenomic map for kinase signalling research and drug discovery” (Biochem J, 2013)

How the values were obtained:
[1] = target: T1, CDK3/cyclin E (Homo sapiens) (UniProt P24864+O96020+Q00526); conditions: at 1 µM
[2] = target: T1, CDK3/cyclin E (Homo sapiens); conditions: at 10 µM
[3] = target: T2, Cyclin-dependent kinase 5/CDK5 activator 1 (Homo sapiens) (UniProt Q00535+Q15078); conditions: at 1 µM
[4] = target: T2, Cyclin-dependent kinase 5/CDK5 activator 1 (Homo sapiens); conditions: at 10 µM
[5] = target: T2, Cyclin-dependent kinase 5/CDK5 activator 1 (Homo sapiens); conditions: at 1 µM; remark: listed apart in the source
[6] = target: T2, Cyclin-dependent kinase 5/CDK5 activator 1 (Homo sapiens); conditions: at 10 µM; remark: listed apart in the source
[7] = target: T3, CDK6/cyclin D3 (Homo sapiens) (UniProt P30281+Q00534); conditions: at 1 µM
[8] = target: T3, CDK6/cyclin D3 (Homo sapiens); conditions: at 10 µM
[9] = target: T4, Cyclin-dependent kinase 7/ cyclin H (Homo sapiens) (UniProt P51946+P50613); conditions: at 1 µM
[10] = target: T4, Cyclin-dependent kinase 7/ cyclin H (Homo sapiens); conditions: at 10 µM
[11] = target: T5, CDK9/cyclin T1 (Homo sapiens) (UniProt O60563+P50750); conditions: at 1 µM
[12] = target: T5, CDK9/cyclin T1 (Homo sapiens); conditions: at 10 µM
[13] = target: T6, Serine/threonine-protein kinase Chk1 (Homo sapiens) (UniProt O14757); conditions: at 1 µM
T6 sequence (whole entry): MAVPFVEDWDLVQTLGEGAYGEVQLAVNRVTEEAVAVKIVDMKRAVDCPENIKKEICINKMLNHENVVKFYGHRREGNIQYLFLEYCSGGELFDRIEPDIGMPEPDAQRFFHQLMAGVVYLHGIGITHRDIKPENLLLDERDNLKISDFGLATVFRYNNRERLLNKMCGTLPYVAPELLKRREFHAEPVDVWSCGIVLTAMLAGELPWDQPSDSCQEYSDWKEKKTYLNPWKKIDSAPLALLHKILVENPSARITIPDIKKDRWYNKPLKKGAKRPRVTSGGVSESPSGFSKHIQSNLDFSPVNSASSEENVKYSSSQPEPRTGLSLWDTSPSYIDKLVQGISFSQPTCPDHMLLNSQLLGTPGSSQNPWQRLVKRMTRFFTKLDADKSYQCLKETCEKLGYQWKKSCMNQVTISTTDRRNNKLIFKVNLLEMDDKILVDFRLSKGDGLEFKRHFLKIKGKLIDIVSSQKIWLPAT

[14] = target: T6, Serine/threonine-protein kinase Chk1 (Homo sapiens); conditions: at 10 µM
[15] = target: Serine/threonine-protein kinase Chk2 (Homo sapiens) (UniProt O96017); conditions: at 1 µM
[16] = target: Serine/threonine-protein kinase Chk2 (Homo sapiens) (UniProt O96017); conditions: at 10 µM
[17] = target: Casein kinase I isoform gamma-1 (Homo sapiens) (UniProt Q9HCP0); conditions: at 1 µM
[18] = target: Casein kinase I isoform gamma-1 (Homo sapiens) (UniProt Q9HCP0); conditions: at 10 µM
[19] = target: Casein kinase I isoform delta (Homo sapiens) (UniProt P48730); conditions: at 1 µM
[20] = target: Casein kinase I isoform delta (Homo sapiens) (UniProt P48730); conditions: at 10 µM

Casein kinase I isoform delta (Homo sapiens), sequence (P48730 whole entry, looked up, canonical isoform): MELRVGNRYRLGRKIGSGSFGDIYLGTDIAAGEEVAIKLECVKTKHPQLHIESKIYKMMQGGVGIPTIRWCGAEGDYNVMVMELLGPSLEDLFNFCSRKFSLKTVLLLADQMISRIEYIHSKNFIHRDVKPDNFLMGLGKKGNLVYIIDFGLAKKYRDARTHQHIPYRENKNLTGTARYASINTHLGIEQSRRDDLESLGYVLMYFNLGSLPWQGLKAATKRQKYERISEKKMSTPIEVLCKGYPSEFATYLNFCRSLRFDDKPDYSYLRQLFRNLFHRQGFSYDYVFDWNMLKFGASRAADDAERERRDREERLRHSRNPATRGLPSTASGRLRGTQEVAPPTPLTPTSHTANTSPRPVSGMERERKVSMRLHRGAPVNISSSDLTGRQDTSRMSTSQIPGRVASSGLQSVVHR
T1 sequence (O96020 whole entry, looked up): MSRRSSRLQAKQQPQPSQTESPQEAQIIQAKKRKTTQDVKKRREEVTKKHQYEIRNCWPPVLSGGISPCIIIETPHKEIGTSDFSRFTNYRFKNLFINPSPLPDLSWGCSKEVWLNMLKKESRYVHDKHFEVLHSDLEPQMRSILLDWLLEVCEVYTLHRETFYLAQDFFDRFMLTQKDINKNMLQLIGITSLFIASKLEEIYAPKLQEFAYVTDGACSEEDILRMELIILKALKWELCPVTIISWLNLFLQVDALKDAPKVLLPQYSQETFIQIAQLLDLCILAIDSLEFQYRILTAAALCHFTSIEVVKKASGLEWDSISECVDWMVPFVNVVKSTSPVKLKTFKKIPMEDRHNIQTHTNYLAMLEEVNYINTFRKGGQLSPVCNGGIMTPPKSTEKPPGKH
T1 sequence (P24864 whole entry, looked up): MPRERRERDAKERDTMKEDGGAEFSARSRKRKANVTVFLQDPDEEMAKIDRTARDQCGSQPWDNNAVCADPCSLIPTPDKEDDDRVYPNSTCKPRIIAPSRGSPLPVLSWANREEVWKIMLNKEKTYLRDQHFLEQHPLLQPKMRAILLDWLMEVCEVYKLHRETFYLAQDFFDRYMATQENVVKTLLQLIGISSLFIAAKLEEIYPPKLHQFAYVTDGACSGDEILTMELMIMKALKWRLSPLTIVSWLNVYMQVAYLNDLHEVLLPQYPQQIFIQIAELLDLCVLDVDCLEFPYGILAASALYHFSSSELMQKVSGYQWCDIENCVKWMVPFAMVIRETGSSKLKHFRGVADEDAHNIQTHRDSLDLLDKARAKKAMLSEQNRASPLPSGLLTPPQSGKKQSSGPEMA
T1 sequence (Q00526 whole entry, looked up): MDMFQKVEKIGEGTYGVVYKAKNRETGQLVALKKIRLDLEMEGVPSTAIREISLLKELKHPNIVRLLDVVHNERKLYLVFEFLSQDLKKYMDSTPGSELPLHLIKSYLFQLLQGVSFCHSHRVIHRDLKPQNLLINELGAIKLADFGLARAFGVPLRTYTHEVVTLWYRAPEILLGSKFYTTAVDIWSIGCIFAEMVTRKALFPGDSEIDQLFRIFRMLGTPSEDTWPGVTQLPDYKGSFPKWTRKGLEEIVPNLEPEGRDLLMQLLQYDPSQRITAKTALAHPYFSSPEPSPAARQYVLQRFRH
Casein kinase I isoform gamma-1 (Homo sapiens), sequence (Q9HCP0 whole entry, looked up, canonical isoform): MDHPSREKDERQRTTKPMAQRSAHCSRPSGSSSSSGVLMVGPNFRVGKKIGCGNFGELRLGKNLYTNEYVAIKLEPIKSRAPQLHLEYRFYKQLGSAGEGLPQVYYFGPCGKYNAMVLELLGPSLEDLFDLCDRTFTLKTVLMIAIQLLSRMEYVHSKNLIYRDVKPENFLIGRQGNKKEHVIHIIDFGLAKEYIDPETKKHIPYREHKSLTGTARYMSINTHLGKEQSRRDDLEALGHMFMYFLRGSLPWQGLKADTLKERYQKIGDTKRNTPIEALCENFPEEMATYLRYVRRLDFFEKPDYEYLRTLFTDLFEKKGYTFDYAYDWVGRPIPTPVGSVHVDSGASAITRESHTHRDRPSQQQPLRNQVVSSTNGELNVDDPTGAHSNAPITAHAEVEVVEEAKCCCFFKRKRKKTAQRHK
Serine/threonine-protein kinase Chk2 (Homo sapiens), sequence (O96017 whole entry, canonical isoform): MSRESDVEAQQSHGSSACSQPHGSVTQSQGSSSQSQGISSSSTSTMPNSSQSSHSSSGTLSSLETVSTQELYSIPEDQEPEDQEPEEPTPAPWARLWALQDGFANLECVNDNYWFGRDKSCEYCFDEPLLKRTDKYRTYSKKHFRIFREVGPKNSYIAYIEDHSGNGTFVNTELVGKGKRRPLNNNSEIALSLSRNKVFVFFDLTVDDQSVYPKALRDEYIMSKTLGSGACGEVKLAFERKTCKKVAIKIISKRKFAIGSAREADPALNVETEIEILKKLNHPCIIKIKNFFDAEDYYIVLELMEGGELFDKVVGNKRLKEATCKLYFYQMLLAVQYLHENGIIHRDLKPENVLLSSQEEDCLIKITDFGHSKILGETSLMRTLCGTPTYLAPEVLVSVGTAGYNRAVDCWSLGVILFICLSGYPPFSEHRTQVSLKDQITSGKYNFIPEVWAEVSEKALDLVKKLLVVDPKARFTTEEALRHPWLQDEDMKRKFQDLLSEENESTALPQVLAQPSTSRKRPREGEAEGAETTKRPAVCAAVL

SMILES | residual activity [1] [%] | residual activity [2] [%] | residual activity [3] [%] | residual activity [4] [%] | residual activity [5] [%] | residual activity [6] [%] | residual activity [7] [%] | residual activity [8] [%] | residual activity [9] [%] | residual activity [10] [%] | residual activity [11] [%] | residual activity [12] [%] | residual activity [13] [%] | residual activity [14] [%] | residual activity [15] [%] | residual activity [16] [%] | residual activity [17] [%] | residual activity [18] [%] | residual activity [19] [%] | residual activity [20] [%]
c1ccc2c(-c3ccncc3)c[nH]c2c1 | 90 | 73 | 91 | 74 | 86 | 75 | 85 | 82 | 83 | 94 | 67 | 20 | 89 | 80 | 86 | 100 | 96 | 95 | 85 | 81
CCN(CC)C(=O)c1ccc(Nc2nc(OCC3CCCCC3)c3nc[nH]c3n2)cc1 | – | 34 | 59 | 10 | 74 | 16 | 39 | 5 | 67 | 16 | 46 | 8 | 57 | 10 | 55 | 12 | 42 | 7 | 71 | 34
O=[N+]([O-])c1ccc(-c2nc(-c3ccc(F)cc3)c(-c3ccncc3)[nH]2)cc1 | 91 | 85 | 95 | 94 | 108 | 98 | 101 | 101 | 101 | 90 | 103 | 24 | 102 | 92 | 97 | 84 | 75 | 88 | – | 4
CNc1cc2c(Nc3cccc(Br)c3)ncnc2cn1 | 88 | 83 | 98 | 110 | 79 | 89 | 94 | 81 | 87 | 74 | 86 | 86 | 88 | 77 | 97 | 56 | 101 | 69 | 111 | 90
c1ccc(-c2n[nH]cc2-c2ccnc3ccccc23)nc1 | 83 | 79 | 83 | 63 | – | – | – | – | 98 | 95 | 103 | 67 | 89 | 91 | 90 | 88 | 89 | 47 | 25 | 2
O=c1cc(-c2cccc3c2Sc2ccccc2S3)oc(N2CCOCC2)c1 | 99 | 97 | 95 | 94 | 112 | 90 | 101 | 85 | 121 | 80 | 100 | 89 | 97 | 94 | 106 | 87 | 101 | 43 | 92 | 44
C[C@@H](N)[C@H]1CC[C@H](C(=O)Nc2ccncc2)CC1 | 117 | 112 | 99 | 85 | 117 | 78 | 108 | 109 | 101 | 93 | 97 | 57 | 107 | 104 | 103 | 97 | 102 | 99 | 103 | 110
Cc1cc(Nc2nc(-c3ccccc3)nc3ccccc23)n[nH]1 | 63 | 19 | 69 | 32 | 71 | 31 | 53 | 9 | 19 | 1 | 76 | 29 | 54 | 16 | 22 | 2 | – | 28 | 96 | 51
N#CC(C#N)=C(N)/C(C#N)=C/c1ccc(O)cc1 | 94 | 89 | – | 83 | – | 117 | 98 | 87 | 96 | 90 | – | 86 | 90 | 96 | 88 | 85 | 83 | 99 | 82 | 54
COc1ccc(CNc2nc(N(CCO)CCO)nc3c2ncn3C(C)C)cc1 | 52 | 9 | 11 | 2 | 18 | 2 | 91 | 77 | 94 | 36 | 29 | 0 | 93 | 87 | 77 | 33 | 67 | 29 | 40 | 6
NC(=O)c1ccc2[nH]c(-c3ccc(Oc4ccc(Cl)cc4)cc3)nc2c1 | 87 | 80 | 68 | 31 | 83 | 55 | 93 | 82 | 99 | 98 | 81 | 78 | 91 | 97 | – | – | 78 | 57 | 83 | 83
Nc1n[nH]c2nnc(-c3c(-c4ccccc4)nn4ccccc34)cc12 | 90 | 90 | 95 | 99 | 112 | 79 | 81 | 43 | 106 | 89 | 98 | 92 | 90 | 82 | 98 | 78 | 94 | 84 | 60 | 17
COc1ccc(S(=O)(=O)N(CCO)c2ccccc2CN(C)C/C=C/c2ccc(Cl)cc2)cc1 | 92 | 80 | 91 | 84 | 90 | 97 | 97 | 86 | 102 | 88 | 87 | 113 | 92 | 89 | 103 | 73 | 103 | 75 | 87 | 66
O=C(O)c1ccc2c3c1cccc3c(=O)n1c3ccccc3nc21 | 108 | 94 | 85 | 43 | – | 57 | 114 | 86 | 100 | 91 | 75 | 30 | 99 | 94 | 86 | 38 | 99 | 65 | 87 | 58
COc1cc2ncc(-c3ccccc3)nc2cc1OC | 96 | 91 | – | – | – | 93 | – | – | 95 | 91 | – | – | 90 | 78 | 86 | 88 | 90 | 78 | 72 | 39
